Experimental data reported in paper PMC7862700, “An all-to-all approach to the identification of sequence-specific readers for epigenetic DNA modifications on cytosine”.

What was measured:
Assay in all cases: DAPPL (digital affinity profiling via proximity ligation, sequencing); 10 mM Tris-HCl pH 7.5, 50 mM NaCl, 1 mM DTT, 4% glycerol, room temperature, 30 min; GST-TFs on glutathione beads, 16-mer random dsDNA library, 0.1% formaldehyde crosslink after washing; high values mean tight binding
Details in all cases: protein: recombinant; tags: N-terminal GST; dsDNA, one strand shown
FEV = target: T1, FEV (Homo sapiens, UniProt Q99581 1-238)
T1 sequence: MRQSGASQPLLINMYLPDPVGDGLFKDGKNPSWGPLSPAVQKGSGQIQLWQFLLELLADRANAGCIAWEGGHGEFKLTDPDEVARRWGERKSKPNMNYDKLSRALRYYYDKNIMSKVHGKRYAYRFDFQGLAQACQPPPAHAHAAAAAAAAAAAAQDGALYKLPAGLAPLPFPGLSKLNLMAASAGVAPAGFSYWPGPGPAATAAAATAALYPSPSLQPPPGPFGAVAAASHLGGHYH
Procedure, shortened: (§1)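 Beads coated with glutathione captured GST-fused human transcription factors that had been expressed in yeast, and the factors were then given DNA barcodes and pooled with a tag-only sample. The pools were incubated with 200 nmole of a random double-stranded 16-mer DNA library in Tris/NaCl/DTT/glycerol buffer for 30 min at room temperature, washed, crosslinked with 0.1% formaldehyde and proximity-ligated with BsaI/T4 ligase at 37 °C for 1 h. PCR amplification and Illumina NextSeq500 sequencing came last. Binding signal is each hexamer's read frequency for a factor divided by its frequency for the tag-only sample.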

ETV5 = ETV5 (Homo sapiens, UniProt P41161 1-510)
Chain of ETV5 (P41161 whole entry): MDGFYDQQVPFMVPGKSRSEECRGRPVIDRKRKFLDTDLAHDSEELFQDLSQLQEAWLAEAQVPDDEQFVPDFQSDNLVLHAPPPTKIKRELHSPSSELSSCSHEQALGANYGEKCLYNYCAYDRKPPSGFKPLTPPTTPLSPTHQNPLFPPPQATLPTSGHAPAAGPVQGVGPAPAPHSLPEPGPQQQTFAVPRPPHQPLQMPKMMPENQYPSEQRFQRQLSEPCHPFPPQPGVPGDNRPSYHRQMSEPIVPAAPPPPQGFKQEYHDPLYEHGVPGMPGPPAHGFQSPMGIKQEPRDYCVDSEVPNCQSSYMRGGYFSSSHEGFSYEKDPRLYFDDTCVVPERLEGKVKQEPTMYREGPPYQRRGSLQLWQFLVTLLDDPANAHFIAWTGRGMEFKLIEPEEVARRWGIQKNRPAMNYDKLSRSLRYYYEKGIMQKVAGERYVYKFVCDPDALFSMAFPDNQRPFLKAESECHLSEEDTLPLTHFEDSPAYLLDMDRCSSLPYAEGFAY
Procedure, shortened: as §1

SPIC = target: T2, SPIC (Homo sapiens, UniProt Q8N5J4 1-248)
T2 sequence: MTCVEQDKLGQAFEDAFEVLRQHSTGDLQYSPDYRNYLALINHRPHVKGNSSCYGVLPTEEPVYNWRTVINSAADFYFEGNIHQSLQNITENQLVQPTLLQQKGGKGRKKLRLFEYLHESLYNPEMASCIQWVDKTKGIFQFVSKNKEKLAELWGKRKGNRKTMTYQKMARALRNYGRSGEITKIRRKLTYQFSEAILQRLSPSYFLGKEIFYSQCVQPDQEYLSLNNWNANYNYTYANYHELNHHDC
Procedure, shortened: as §1

ELF4 = ELF4 (Homo sapiens, UniProt Q99607 1-663)
Chain of ELF4 (Q99607 whole entry): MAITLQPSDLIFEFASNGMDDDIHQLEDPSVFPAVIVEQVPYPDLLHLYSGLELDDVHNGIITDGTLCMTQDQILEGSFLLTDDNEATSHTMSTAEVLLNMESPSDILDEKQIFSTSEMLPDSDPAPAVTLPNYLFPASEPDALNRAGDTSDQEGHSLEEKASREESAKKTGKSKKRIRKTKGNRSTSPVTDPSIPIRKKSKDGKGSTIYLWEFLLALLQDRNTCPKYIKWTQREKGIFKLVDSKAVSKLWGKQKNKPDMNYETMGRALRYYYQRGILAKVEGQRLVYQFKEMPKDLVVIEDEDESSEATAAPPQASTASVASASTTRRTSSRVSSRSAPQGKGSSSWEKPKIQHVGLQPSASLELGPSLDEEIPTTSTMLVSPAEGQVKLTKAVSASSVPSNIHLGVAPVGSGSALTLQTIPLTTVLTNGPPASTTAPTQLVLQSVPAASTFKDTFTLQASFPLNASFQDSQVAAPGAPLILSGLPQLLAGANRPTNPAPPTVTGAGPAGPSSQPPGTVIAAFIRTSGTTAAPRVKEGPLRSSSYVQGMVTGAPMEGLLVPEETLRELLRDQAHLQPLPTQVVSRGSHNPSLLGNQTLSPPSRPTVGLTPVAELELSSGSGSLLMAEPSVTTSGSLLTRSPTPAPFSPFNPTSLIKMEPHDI
Procedure, shortened: as §1

ELK4 = target: T3, ELK4 (Homo sapiens, UniProt P28324-2 1-405)
T3 sequence: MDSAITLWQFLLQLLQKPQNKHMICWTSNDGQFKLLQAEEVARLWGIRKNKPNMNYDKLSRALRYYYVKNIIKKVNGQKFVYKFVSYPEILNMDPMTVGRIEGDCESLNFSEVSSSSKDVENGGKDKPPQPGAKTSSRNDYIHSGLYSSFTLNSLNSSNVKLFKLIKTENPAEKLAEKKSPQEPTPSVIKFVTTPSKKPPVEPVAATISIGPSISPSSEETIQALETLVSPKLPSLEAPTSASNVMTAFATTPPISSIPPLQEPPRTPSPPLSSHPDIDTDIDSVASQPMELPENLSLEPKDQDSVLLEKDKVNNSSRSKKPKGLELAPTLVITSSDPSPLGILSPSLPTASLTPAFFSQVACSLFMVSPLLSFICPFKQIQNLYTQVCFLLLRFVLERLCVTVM
Procedure, shortened: as §1

ETV2 = target: T4, ETV2 (Homo sapiens, UniProt O00321 1-342)
T4 sequence: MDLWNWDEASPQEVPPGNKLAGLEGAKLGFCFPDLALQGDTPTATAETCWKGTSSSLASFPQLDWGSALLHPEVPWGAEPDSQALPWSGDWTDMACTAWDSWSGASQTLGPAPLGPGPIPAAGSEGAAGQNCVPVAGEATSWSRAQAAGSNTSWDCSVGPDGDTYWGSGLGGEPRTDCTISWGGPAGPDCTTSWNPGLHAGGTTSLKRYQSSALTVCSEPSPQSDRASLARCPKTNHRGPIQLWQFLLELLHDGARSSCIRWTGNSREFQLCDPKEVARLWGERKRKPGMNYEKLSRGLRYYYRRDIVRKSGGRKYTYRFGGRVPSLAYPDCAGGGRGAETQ
Procedure, shortened: as §1

ELF3 = target: T5, ELF3 (Homo sapiens, UniProt P78545 1-371)
T5 sequence: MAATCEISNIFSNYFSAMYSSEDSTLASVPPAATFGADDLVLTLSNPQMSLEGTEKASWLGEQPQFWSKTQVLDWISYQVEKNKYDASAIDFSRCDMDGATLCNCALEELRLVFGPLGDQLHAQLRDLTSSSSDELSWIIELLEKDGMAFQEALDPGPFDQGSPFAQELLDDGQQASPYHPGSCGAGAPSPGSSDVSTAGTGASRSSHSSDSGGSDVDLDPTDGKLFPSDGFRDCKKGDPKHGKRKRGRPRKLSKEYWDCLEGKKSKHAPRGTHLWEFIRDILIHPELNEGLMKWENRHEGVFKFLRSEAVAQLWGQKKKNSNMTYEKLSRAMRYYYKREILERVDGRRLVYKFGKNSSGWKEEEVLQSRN
Procedure, shortened: as §1

ETV1 = ETV1 (Homo sapiens, UniProt P50549 1-477)
Chain of ETV1 (P50549 whole entry): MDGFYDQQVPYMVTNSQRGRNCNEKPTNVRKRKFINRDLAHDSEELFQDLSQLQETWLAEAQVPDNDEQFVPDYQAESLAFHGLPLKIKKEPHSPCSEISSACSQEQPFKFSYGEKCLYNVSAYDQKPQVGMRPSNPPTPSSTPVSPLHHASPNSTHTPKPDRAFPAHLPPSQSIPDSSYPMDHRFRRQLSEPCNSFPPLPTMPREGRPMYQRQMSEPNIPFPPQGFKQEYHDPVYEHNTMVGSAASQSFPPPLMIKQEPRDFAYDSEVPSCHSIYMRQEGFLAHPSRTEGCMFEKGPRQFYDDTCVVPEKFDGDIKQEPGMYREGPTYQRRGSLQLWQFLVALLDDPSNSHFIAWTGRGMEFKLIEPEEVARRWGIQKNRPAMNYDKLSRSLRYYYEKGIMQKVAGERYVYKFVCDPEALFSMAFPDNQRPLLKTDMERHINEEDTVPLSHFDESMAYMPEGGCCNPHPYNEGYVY
Procedure, shortened: as §1

ERF = target: T6, ERF (Homo sapiens, UniProt P50548 1-548)
T6 sequence: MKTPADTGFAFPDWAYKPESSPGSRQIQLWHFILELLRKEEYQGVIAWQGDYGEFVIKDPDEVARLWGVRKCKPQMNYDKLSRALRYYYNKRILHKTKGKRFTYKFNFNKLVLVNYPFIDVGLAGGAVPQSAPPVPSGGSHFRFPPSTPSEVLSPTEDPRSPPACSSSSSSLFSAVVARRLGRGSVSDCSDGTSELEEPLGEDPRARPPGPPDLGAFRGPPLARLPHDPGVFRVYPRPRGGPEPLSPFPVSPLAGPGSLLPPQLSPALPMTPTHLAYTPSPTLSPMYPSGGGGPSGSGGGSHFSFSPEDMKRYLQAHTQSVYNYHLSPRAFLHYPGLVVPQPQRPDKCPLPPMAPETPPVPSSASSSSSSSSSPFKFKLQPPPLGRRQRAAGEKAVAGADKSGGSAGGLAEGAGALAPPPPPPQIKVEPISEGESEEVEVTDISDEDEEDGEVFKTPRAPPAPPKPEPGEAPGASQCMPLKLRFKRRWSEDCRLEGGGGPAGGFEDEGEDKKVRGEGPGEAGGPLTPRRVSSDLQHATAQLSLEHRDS
Procedure, shortened: as §1

ETV3L = target: T7, ETV3L (Homo sapiens, UniProt Q6ZN32 1-361)
T7 sequence: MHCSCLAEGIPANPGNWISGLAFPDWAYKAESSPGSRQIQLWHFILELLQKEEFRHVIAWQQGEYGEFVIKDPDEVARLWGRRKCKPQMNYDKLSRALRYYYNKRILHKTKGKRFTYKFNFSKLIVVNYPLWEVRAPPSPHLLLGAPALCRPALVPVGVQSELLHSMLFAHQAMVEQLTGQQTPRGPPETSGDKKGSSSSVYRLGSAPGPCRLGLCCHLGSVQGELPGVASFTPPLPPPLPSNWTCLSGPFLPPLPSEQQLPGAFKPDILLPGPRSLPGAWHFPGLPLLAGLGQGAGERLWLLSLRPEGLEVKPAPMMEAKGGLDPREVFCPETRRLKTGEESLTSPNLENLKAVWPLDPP
Procedure, shortened: as §1

ETS2 = target: T8, ETS2 (Homo sapiens, UniProt P15036 1-469)
T8 sequence: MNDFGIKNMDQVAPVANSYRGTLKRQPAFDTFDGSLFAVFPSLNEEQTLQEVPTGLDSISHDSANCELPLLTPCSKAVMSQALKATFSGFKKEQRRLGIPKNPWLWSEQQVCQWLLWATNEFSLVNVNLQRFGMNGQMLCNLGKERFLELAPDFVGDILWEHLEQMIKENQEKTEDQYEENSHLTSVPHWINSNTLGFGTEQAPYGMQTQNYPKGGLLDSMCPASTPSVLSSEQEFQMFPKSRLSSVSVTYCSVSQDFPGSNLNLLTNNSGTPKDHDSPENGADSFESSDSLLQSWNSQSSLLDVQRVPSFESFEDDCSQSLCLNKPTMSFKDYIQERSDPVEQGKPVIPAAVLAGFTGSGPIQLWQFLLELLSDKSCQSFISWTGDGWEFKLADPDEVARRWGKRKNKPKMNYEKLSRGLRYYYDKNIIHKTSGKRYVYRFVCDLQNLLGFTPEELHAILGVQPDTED
Procedure, shortened: as §1

SPDEF = target: T9, SPDEF (Homo sapiens, UniProt O95238 1-335)
T9 sequence: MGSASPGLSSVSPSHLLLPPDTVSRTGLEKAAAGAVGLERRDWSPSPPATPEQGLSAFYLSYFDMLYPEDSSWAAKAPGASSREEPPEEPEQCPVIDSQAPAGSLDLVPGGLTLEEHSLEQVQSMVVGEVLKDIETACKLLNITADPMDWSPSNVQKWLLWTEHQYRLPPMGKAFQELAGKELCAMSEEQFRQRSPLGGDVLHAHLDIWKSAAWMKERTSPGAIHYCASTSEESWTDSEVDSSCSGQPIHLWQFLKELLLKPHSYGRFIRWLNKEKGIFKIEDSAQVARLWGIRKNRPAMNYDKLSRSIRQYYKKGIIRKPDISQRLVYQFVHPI
Procedure, shortened: as §1

ETV7 = target: T10, ETV7 (Homo sapiens, UniProt Q9Y603 1-341)
T10 sequence: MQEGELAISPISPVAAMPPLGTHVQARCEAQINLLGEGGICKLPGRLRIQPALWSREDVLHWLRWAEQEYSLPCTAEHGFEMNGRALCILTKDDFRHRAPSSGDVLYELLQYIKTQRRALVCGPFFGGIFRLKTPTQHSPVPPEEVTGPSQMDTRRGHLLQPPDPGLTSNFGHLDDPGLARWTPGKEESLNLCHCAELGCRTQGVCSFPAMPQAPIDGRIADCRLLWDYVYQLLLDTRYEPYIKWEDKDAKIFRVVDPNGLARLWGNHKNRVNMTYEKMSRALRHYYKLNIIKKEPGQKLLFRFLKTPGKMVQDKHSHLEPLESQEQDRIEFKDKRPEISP
Procedure, shortened: as §1

ELF5 = target: T11, ELF5 (Homo sapiens, UniProt Q9UKW6-2 1-255)
T11 sequence: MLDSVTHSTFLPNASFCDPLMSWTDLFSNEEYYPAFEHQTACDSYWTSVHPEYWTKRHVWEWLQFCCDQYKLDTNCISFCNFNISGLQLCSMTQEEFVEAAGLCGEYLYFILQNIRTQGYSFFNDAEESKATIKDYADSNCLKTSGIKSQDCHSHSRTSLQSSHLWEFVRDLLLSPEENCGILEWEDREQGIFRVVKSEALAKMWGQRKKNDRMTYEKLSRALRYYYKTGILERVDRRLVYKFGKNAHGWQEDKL
Procedure, shortened: as §1

ETV3 = target: T12, ETV3 (Homo sapiens, UniProt P41162-2 1-143)
T12 sequence: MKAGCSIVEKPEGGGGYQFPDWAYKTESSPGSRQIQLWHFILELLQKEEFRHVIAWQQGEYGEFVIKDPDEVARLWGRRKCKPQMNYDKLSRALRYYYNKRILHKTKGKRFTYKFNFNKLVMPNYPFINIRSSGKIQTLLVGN
Procedure, shortened: as §1

ETV6 = ETV6 (Homo sapiens, UniProt P41212 1-452)
Chain of ETV6 (P41212 whole entry): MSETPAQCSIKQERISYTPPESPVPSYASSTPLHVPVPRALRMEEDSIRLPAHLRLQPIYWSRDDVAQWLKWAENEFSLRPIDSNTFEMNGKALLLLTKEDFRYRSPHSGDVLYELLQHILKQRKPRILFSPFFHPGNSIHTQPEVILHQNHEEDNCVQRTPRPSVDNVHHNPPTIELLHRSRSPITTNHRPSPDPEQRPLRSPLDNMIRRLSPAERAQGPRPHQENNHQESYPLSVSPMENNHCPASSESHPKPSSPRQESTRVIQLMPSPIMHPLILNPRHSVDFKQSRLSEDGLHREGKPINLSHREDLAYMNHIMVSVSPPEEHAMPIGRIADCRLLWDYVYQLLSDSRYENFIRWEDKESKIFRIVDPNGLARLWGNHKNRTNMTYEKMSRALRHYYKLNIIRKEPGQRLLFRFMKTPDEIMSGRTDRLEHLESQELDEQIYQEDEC
Procedure, shortened: as §1

| Sequence | binding signal (FEV) | binding signal (ETV5) | binding signal (SPIC) | binding signal (ELF4) | binding signal (ELK4) | binding signal (ETV2) | binding signal (ELF3) | binding signal (ETV1) | binding signal (ERF) | binding signal (ETV3L) | binding signal (ETS2) | binding signal (SPDEF) | binding signal (ETV7) | binding signal (ELF5) | binding signal (ETV3) | binding signal (ETV6) |
| --- | --- | --- | --- | --- | --- | --- | --- | --- | --- | --- | --- | --- | --- | --- | --- | --- |
| TTGGCC | 1.14 fold enrichment (6-mer frequency, TF over GST control) | 1.12 fold enrichment (6-mer frequency, TF over GST control) | 1.06 fold enrichment (6-mer frequency, TF over GST control) | 1.18 fold enrichment (6-mer frequency, TF over GST control) | 1.08 fold enrichment (6-mer frequency, TF over GST control) | 1.08 fold enrichment (6-mer frequency, TF over GST control) | 1.12 fold enrichment (6-mer frequency, TF over GST control) | 1.02 fold enrichment (6-mer frequency, TF over GST control) | 1.08 fold enrichment (6-mer frequency, TF over GST control) | 1.09 fold enrichment (6-mer frequency, TF over GST control) | 1.01 fold enrichment (6-mer frequency, TF over GST control) | 1.06 fold enrichment (6-mer frequency, TF over GST control) | 1.12 fold enrichment (6-mer frequency, TF over GST control) | 1.02 fold enrichment (6-mer frequency, TF over GST control) | 1.05 fold enrichment (6-mer frequency, TF over GST control) | 1.05 fold enrichment (6-mer frequency, TF over GST control) |
| CCAACA | 1.05 fold enrichment (6-mer frequency, TF over GST control) | 1.05 fold enrichment (6-mer frequency, TF over GST control) | 1.01 fold enrichment (6-mer frequency, TF over GST control) | 1.13 fold enrichment (6-mer frequency, TF over GST control) | 1.08 fold enrichment (6-mer frequency, TF over GST control) | 1.02 fold enrichment (6-mer frequency, TF over GST control) | 1.06 fold enrichment (6-mer frequency, TF over GST control) | 1.04 fold enrichment (6-mer frequency, TF over GST control) | 1.05 fold enrichment (6-mer frequency, TF over GST control) | 1.01 fold enrichment (6-mer frequency, TF over GST control) | 1.03 fold enrichment (6-mer frequency, TF over GST control) | 1.06 fold enrichment (6-mer frequency, TF over GST control) | 1.05 fold enrichment (6-mer frequency, TF over GST control) | 1.01 fold enrichment (6-mer frequency, TF over GST control) | 1.1 fold enrichment (6-mer frequency, TF over GST control) | – |
